{"source": "PubChem BioAssay", "key": {"[1]": {"test": "non-specific cell cytotoxicity, dose response, cytotoxicity control for PAX8 inhibitor project, plate reader, dry powder samples (AID 743021)", "settings": "cell line, non-specific cytotoxicity counter-screen; series mostly up to 35 µM"}, "[2]": {"test": "Ring1 mRNA increase in mouse ESCs, confirmation, esBAF inhibitor project, cell-based, mouse ESC, RT-qPCR, cherry-pick (AID 743176;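 active = Ring1 gene expression raised more than 2-fold over untreated cells in both replicates at either tested dose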;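 note: Ring1 transcript normalised to actin housekeeping signal by TaqMan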)", "settings": "mouse ESC E14, Ring1 mRNA RT-qPCR fold change, stronger effect = higher value"}, "[3]": {"test": "Fgf4 mRNA decrease in mouse ESCs, confirmation, esBAF inhibitor project, cell-based, mouse ESC, RT-qPCR, cherry-pick (AID 743177;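 active = Fgf4 expression under 0.8 fold of control in both repeat measurements at one or both tested doses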;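 note: Fgf4 transcript normalised to actin in duplex TaqMan qPCR; cells exposed to compound for 24 h before lysis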)", "settings": "mouse ESC E14, Fgf4 mRNA qPCR fold change, stronger effect = lower value"}, "[4]": {"test": "esBAF inhibition via Bmi1 de-repression, confirmation, cell-based, RT-qPCR, mouse ESC, single point, cherry-pick (AID 743180;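 active = Bmi1 expression fold change above 6 at either tested concentration, seen in replicate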)", "settings": "mouse ESC E14, Bmi1 mRNA qPCR fold, stronger effect = higher value"}, "[5]": {"test": "A549 cell cytotoxicity, cytotoxicity control, plate reader, single point, cherry-pick (AID 743188)", "settings": "at 25 µM"}, "[6]": {"test": "HepG2 cell cytotoxicity, cytotoxicity control, plate reader, single point, cherry-pick (AID 743189; in the data active = activity change below about -50%)", "settings": "at 25 µM, stronger effect = lower value"}, "[7]": {"test": "HEK293 cell cytotoxicity, cytotoxicity control, plate reader, single point, cherry-pick (AID 743190; in the data active = activity change below about -38%, passing the limit was not always enough)", "settings": "at 25 µM"}, "[8]": {"test": "A2780 ovarian cancer cell cytotoxicity, dose response, cytotoxicity control, plate reader, dry powder samples (AID 743046)", "settings": "series mostly up to 35 µM"}, "[9]": {"test": "IGROV1 ovarian cancer cell cytotoxicity, dose response, PAX8 inhibitor project, plate reader, dry powder samples (AID 743043);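 note: more negative means fewer viable cells or more cytotoxicity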", "settings": "series mostly up to 35 µM"}, "[10]": {"test": "NIH:OVCAR-3 ovarian cancer cell cytotoxicity, dose response, PAX8 inhibitor project, plate reader, dry powder samples (AID 743044)", "settings": "NIH:OVCAR-3 ovarian cancer cell viability; max activity: at 35 µM, stronger effect = lower value unless noted; series mostly up to 50 µM"}, "[11]": {"test": "IOSE-T80 ovarian epithelial cell cytotoxicity, dose response, cytotoxicity control for PAX8 inhibitor project, plate reader, dry powder samples (AID 743045);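 note: more negative values mean more cell killing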", "settings": "IOSE-T80 ovarian epithelial cells; series mostly up to 35 µM"}, "[12]": {"test": "cytotoxicity in OVCAR8 ovarian cancer cells, dose response, PAX8 project, cell-based, plate reader, dry powder samples (AID 743197)", "settings": "series mostly up to 35 µM"}, "[13]": {"test": "HepG2 cell cytotoxicity, dose response, cytotoxicity control, plate reader, cherry-pick, antagonist series (AID 743416)", "settings": "series mostly up to 26 µM"}}, "note": "For part of these data: Potency and affinity values are given separately. Results filed as inconclusive are left out. The list shows a part of the results. Entries that show only a call come without a potency. Active and inactive are the calls of the source. Unless noted, the rule behind the calls is not given here."}
{"smiles": "CCC(=O)NC(c1ccc(C)cc1)c1ccc2cccnc2c1O", "note": "(configuration not stated)", "values": [{"measurement": "outcome", "setting": "[1]", "result": "inactive"}]}
{"smiles": "Cc1ccc(-c2nc(COC(=O)c3c(C)noc3C)cs2)cc1", "values": [{"measurement": "fold change", "setting": "[2]; Ring1 fold increase, at 7 µM", "result": 1.44}, {"measurement": "fold change", "setting": "[2]; at 33 µM", "result": "1.18 (inactive)"}, {"measurement": "Fgf4 expression fold change", "setting": "[3]; Fgf4 expression, at 7 µM", "result": 1.15}, {"measurement": "Fgf4 expression fold change", "setting": "[3]; at 33 µM", "result": "1.07 (inactive)"}, {"measurement": "fold change", "setting": "[4]; Bmi1 de-repression, at 7 µM", "result": 1.56}, {"measurement": "fold change", "setting": "[4]; at 33 µM", "result": "1.73 (inactive)"}, {"measurement": "cell viability change % (negative = cytotoxic)", "setting": "[5]", "result": "-1.11% (inactive)"}, {"measurement": "activity change, negative = inhibition", "setting": "[6]", "result": "-41.9% (inactive)"}, {"measurement": "activity change, negative = inhibition", "setting": "[7]", "result": "-15.3% (inactive)"}]}
{"smiles": "Oc1cccc2cc(Nc3ccccc3)cnc12", "values": [{"measurement": "outcome", "setting": "[1]", "result": "inactive"}]}
{"smiles": "N#C[C@@H]1[C@@H](c2ccc(C#Cc3ccccc3F)cc2)[C@@H](CO)N1C(=O)C1CCCC1", "values": [{"measurement": "outcome", "setting": "[8]", "result": "inactive"}]}
{"smiles": "Brc1ccc(-n2cc(-c3ccccc3)c3c(NN4CCOCC4)ncnc32)cc1", "values": [{"measurement": "outcome", "setting": "[1]", "result": "inactive"}]}
{"smiles": "COc1cc2nc(C3CCC3)nc(N3CCN(c4ccccc4OC)CC3)c2cc1OC", "values": [{"measurement": "outcome", "setting": "[1]", "result": "inactive"}]}
{"smiles": "COc1cccc(C#Cc2ccc([C@@H]3[C@@H](C#N)N(C(=O)C4CCCC4)[C@@H]3CO)cc2)c1", "values": [{"measurement": "outcome", "setting": "[1]", "result": "inactive"}, {"measurement": "outcome", "setting": "[9]", "result": "inactive"}, {"measurement": "outcome", "setting": "[10]", "result": "inactive"}, {"measurement": "outcome", "setting": "[11]", "result": "inactive"}, {"measurement": "outcome", "setting": "[8]", "result": "inactive"}]}
{"smiles": "N#C[C@H]1[C@@H](c2ccc(C3=CCCC3)cc2)[C@@H](CO)N1C(=O)NC1CCCCC1", "values": [{"measurement": "outcome", "setting": "[1]", "result": "inactive"}, {"measurement": "outcome", "setting": "[9]", "result": "inactive"}, {"measurement": "outcome", "setting": "[10]", "result": "inactive"}, {"measurement": "outcome", "setting": "[8]", "result": "inactive"}]}
{"smiles": "COCC(=O)N1[C@H](CO)[C@H](c2ccc(-c3cccnc3)cc2)[C@@H]1C#N", "values": [{"measurement": "outcome", "setting": "[1]", "result": "inactive"}, {"measurement": "outcome", "setting": "[9]", "result": "inactive"}, {"measurement": "outcome", "setting": "[10]", "result": "inactive"}, {"measurement": "outcome", "setting": "[11]", "result": "inactive"}, {"measurement": "outcome", "setting": "[8]", "result": "inactive"}]}
{"smiles": "C[C@@H]1CN([C@@H](C)CO)S(=O)(=O)c2ccc(C#CC3CCCC3)cc2O[C@H]1CN(C)Cc1cccnc1", "values": [{"measurement": "outcome", "setting": "[9]", "result": "inactive"}, {"measurement": "outcome", "setting": "[11]", "result": "inactive"}, {"measurement": "outcome", "setting": "[12]", "result": "inactive"}]}
{"smiles": "COc1ccc(C)cc1NS(=O)(=O)c1ccc(-c2cnc(C3CC3)o2)cc1", "values": [{"measurement": "outcome", "setting": "[1]", "result": "inactive"}]}
{"smiles": "O=C(CCCN1C(=O)/C(=C\\c2ccccc2OC(F)F)SC1=S)Nc1cccnc1", "values": [{"measurement": "outcome", "setting": "[1]", "result": "inactive"}, {"measurement": "outcome", "setting": "[8]", "result": "inactive"}]}
{"smiles": "O=C(Nc1ccc(OCC(F)(F)C(F)F)c(C(F)(F)F)c1)c1ccccc1O", "values": [{"measurement": "outcome", "setting": "[1]", "result": "inactive"}, {"measurement": "outcome", "setting": "[11]", "result": "inactive"}, {"measurement": "outcome", "setting": "[8]", "result": "inactive"}]}
{"smiles": "O=C(CCCN1C(=O)/C(=C\\c2cccc(Br)c2)SC1=S)Nc1ccccn1", "values": [{"measurement": "outcome", "setting": "[1]", "result": "inactive"}, {"measurement": "outcome", "setting": "[8]", "result": "inactive"}]}
{"smiles": "CC(=O)NC(c1ccc(Cl)cc1)c1ccc2cccnc2c1O", "note": "(configuration not stated)", "values": [{"measurement": "outcome", "setting": "[1]", "result": "inactive"}]}
{"smiles": "O=C(O)c1cccc(COc2ccc3c(c2)CCC3)c1", "values": [{"measurement": "outcome", "setting": "[1]", "result": "inactive"}, {"measurement": "outcome", "setting": "[13]", "result": "inactive"}]}
